{"source": "PubChem BioAssay AID2315", "about": "(National Center for Advancing Translational Sciences (NCATS), 2010)", "note": "Out of some 290,000 compounds screened, about 27,000 (9.3%) were called active. For the sample, actives were picked, then their nearest neighbours and some compounds at random. A number with no mark means an inactive call. Rule as the data show it: active = inhibition mostly above about 28% (no sharp cut-off); inactive = mostly below about 43%.", "data": [{"test": "A qHTS for Small Molecule Inhibitors of Shiga Toxin; also: 0% is about no effect", "conditions": "Vero cells, Shiga toxin protein synthesis inhibition reporter; at 38.7 µM, hits give high values", "values": [{"smiles": "N#Cc1c(-c2ccccc2)nc(SCc2ccc([N+](=O)[O-])cc2)[nH]c1=O", "inhibition": "-3.91%"}, {"smiles": "COc1ccc(OCC(=O)NCCS(=O)(=O)N2CCN(c3ccc(F)cc3)CC2)cc1", "inhibition": "-4.29%"}, {"smiles": "Nc1c(NCCc2ccccc2)c2ccccc2oc1=O", "inhibition": "60.3% (active)"}, {"smiles": "Cc1cc(NS(=O)(=O)c2ccc(NC(=O)c3cccnc3)cc2)nc(C)n1", "inhibition": "2.23%"}, {"smiles": "CC1CCN(C2=NC(=O)/C(=C/c3cn[nH]c3-c3ccccc3)S2)CC1", "inhibition": "-0.314%"}, {"smiles": "Cc1ccccc1NC(=O)N1CCCC1C(=O)NCc1ccccc1", "note": "(centres undefined)", "inhibition": "-8.06%"}, {"smiles": "COc1cccc2cc(-c3cc(=O)oc4cc(C)c(O)cc34)oc12", "inhibition": "0.992%"}, {"smiles": "Cc1c(C(=O)NCC2CCCO2)sc2nc(-c3ccccc3)cn12", "note": "(centres undefined)", "inhibition": "93% (active)"}, {"smiles": "COc1cccc(NC(=O)C2CCCN(c3ncnc4c3nc3n4CCCCC3)C2)c1", "note": "(centres undefined)", "inhibition": "-3.78%"}, {"smiles": "O=C(NC(Cc1c[nH]c2ccccc12)C(=O)N/N=C/c1ccc(Br)cc1)c1cccs1", "note": "(centres undefined)", "inhibition": "-8.84%"}, {"smiles": "CCN1CCN(CCNC(=O)c2ccc3c(c2)NC(=O)/C(=C\\c2ccc(OC)c(OC)c2)S3)CC1", "inhibition": "-8.25%"}, {"smiles": "COc1ccc(CCNC(=O)C2CCCN(S(=O)(=O)c3ccc(OC)cc3)C2)cc1", "note": "(centres undefined)", "inhibition": "2.44%"}, {"smiles": "CC(C)n1cnc2c(Nc3cccc(Cl)c3)nc(N(CCO)CCCO)nc21", "inhibition": "-2.33%"}, {"smiles": "Cc1c(CC(=O)NCC(=O)NCC(=O)O)c(=O)oc2cc3oc4c(c3cc12)CCCC4", "inhibition": "2.91%"}, {"smiles": "CCn1c(SCC(=O)NC2=NCCS2)nnc1C(C)NC(=O)c1ccccc1F", "note": "(centres undefined)", "inhibition": "-15.6%"}, {"smiles": "O=C(NCc1ccco1)c1nn2cccnc2c1Cl", "inhibition": "18.5%"}, {"smiles": "Cc1nnc(N/N=C/c2cccs2)[nH]c1=O", "inhibition": "3.51%"}, {"smiles": "c1ccc(CN2CCC(N=C3NN=C(c4ccc5c(c4)OCCO5)CS3)CC2)cc1", "inhibition": "116% (active)"}, {"smiles": "Cc1nnc2n1N=C(c1ccccc1)CS2", "inhibition": "-5.72%"}, {"smiles": "O=C(O)c1ccc(N/N=C/c2ccc3ncccc3c2)cc1", "inhibition": "45.9% (active)"}, {"smiles": "COc1cc(CC(=O)NCc2cccs2)cc(OC)c1OC", "inhibition": "-11.7%"}, {"smiles": "Cc1ccc(Cn2ncc3c4sc(C)cc4n(C)c3c2=O)c(C)c1", "inhibition": "-2.93%"}, {"smiles": "Cc1nnc(SCC(=O)Nc2ccc(S(=O)(=O)Nc3ccc(Cl)nn3)cc2)s1", "inhibition": "-5.8%"}, {"smiles": "COc1cccc(Nc2nc(N)c([N+](=O)[O-])c(NCc3ccco3)n2)c1", "inhibition": "45.8%"}, {"smiles": "CCC(C)[C@H]1COCCS(=O)(=O)N1Cc1ccc(C)cc1", "note": "(some centres undefined)", "inhibition": "-2.97%"}, {"smiles": "O=C(COc1ccccc1)N1CCc2ccccc2C1", "inhibition": "38.7%"}, {"smiles": "COc1ccc(C(CNC(=O)c2cc3c(s2)CCCC3)N2CCOCC2)cc1", "note": "(centres undefined)", "inhibition": "-16.3%"}, {"smiles": "Cc1nc2ccc(NC(=O)N3CCC(c4ccccc4)C3)cc2nc1C", "note": "(centres undefined)", "inhibition": "2.35%"}, {"smiles": "COc1ccc(CNS(=O)(=O)c2cc(-c3cc(C)no3)ccc2C(C)C)cc1", "inhibition": "-15.5%"}, {"smiles": "CCCCNC(=O)CSc1nnc(-c2ccco2)n1C", "inhibition": "-13.5%"}, {"smiles": "C/C(=N/NS(=O)(=O)c1ccccc1)c1ccc(NC(=O)C(F)(F)F)cc1", "inhibition": "-9.75%"}, {"smiles": "CC(=O)N1c2ccc(S(=O)(=O)N3CCC(C(=O)NCc4ccc(F)cc4)CC3)cc2CC1C", "note": "(centres undefined)", "inhibition": "-3.9%"}, {"smiles": "O=C(CCN1C(=O)C2C3CCC(C3)C2C1=O)Nc1ccc(Cl)cc1Cl", "note": "(centres undefined)", "inhibition": "30.5%"}, {"smiles": "O=C(Nc1nonc1-c1ccc(Cl)cc1)c1ccco1", "inhibition": "6.78%"}, {"smiles": "COc1ccc(S(=O)(=O)N2CCN(C(=O)N(C)C)C2C)cc1", "note": "(centres undefined)", "inhibition": "-15.4%"}, {"smiles": "Oc1c(Cl)cc(Cl)cc1/C=N/c1ncn[nH]1", "inhibition": "-2.31%"}, {"smiles": "CCc1cccc(NC(=S)N(CCN(C)C)C2CCN(C(C)C)CC2)c1", "inhibition": "-1.09%"}, {"smiles": "Cc1cc(C(=O)COC(=O)CNC(=O)c2ccc(F)cc2)c(C)n1Cc1ccco1", "inhibition": "109% (active)"}, {"smiles": "CSc1ncccc1C(=O)OCc1ccc(Br)cc1", "inhibition": "42% (active)"}, {"smiles": "CC(C)CCNC(=O)c1ccc2c(Cl)c3c(nc2c1)CCC3", "inhibition": "70.3% (active)"}, {"smiles": "COc1ccc(C2=NS(=O)(=O)N(C)C(C(=O)N3CCCCC3)=C2)cc1", "inhibition": "-2.94%"}, {"smiles": "Cc1c(NC(=S)NCc2ccc(F)cc2)cccc1[N+](=O)[O-]", "inhibition": "-13.6%"}, {"smiles": "Nc1cc(N)nc(SCc2cccc(F)c2)n1", "inhibition": "62.3% (active)"}, {"smiles": "O=C(Nc1nc(-c2cccnc2)cs1)c1ccccc1F", "inhibition": "166% (active)"}, {"smiles": "O=C(CCCO)N/N=C/c1cc(Br)ccc1O", "inhibition": "13.6%"}, {"smiles": "CN(C)c1ccc(-n2cccc2/C=N/n2cnnc2)cc1", "inhibition": "61% (active)"}, {"smiles": "Cc1ccnc(NS(=O)(=O)c2ccc(NC(=O)c3oc4ccccc4c3C)cc2)n1", "inhibition": "-19.8%"}, {"smiles": "COC(=O)c1ccc(CNC(=O)C2CCC(=O)N(Cc3cccc(F)c3)C2)cc1", "note": "(centres undefined)", "inhibition": "-2.68%"}, {"smiles": "CN(Cc1ccccc1)C(=O)c1cccc(C(=O)N(C)Cc2ccccc2)c1", "inhibition": "-2.11%"}, {"smiles": "CN(CC(=O)Nc1ccc(N2CCOCC2)cc1)CC(=O)Nc1ccccc1[N+](=O)[O-]", "inhibition": "-10.3%"}, {"smiles": "Cc1nn(C)cc1CNC(=O)Nc1ccc(Cl)cc1", "inhibition": "58.7% (active)"}, {"smiles": "O=C(C1CCCO1)N1CCN(S(=O)(=O)c2ccc(Br)cc2)CC1", "note": "(centres undefined)", "inhibition": "-30%"}, {"smiles": "COc1ccccc1N1CCN(c2ccc([N+](=O)[O-])nc2)CC1", "inhibition": "34.5%"}, {"smiles": "CC(CNC(=O)c1ccc(Br)o1)NC(=O)c1ccc(Br)o1", "note": "(centres undefined)", "inhibition": "10.2%"}, {"smiles": "Cc1ccc(NC(=O)CN2C(=O)NC(C)(c3ccc(Cl)cc3)C2=O)c(Br)c1", "note": "(centres undefined)", "inhibition": "-4.27%"}, {"smiles": "COc1ccc(NC(=O)N2CCCC(C(=O)Nc3ccccc3OC)C2)cc1", "note": "(centres undefined)", "inhibition": "-5.66%"}, {"smiles": "Cc1ccc(C(=O)CCC(=O)N(C)CC(=O)Nc2c(Cl)cccc2Cl)cc1", "inhibition": "12.9%"}, {"smiles": "O=C1CN(C(=O)c2ccccc2F)C(c2ccc(F)cc2)c2cc(F)ccc2N1", "note": "(centres undefined)", "inhibition": "18%"}, {"smiles": "CC1CC(C)CN(CCCNC(=O)Cn2ncc3c([nH]c4ccccc43)c2=O)C1", "note": "(centres undefined)", "inhibition": "-7.63%"}, {"smiles": "NS(=O)(=O)c1ccc(NC(=S)NC(=O)c2cccnc2)cc1", "inhibition": "-16%"}, {"smiles": "S=C(Nc1cccnc1)Nc1ccccn1", "inhibition": "-1.64%"}, {"smiles": "Cc1ccc(C(=O)Nc2ccc(NC(=O)c3cccs3)cc2)c(C)c1", "inhibition": "2.76%"}, {"smiles": "C=CCNc1nc(N)c([N+](=O)[O-])c(NC2CCCCC2)n1", "inhibition": "14.1%"}, {"smiles": "COc1ccc2oc(C(=O)NCc3ccco3)c(C)c2c1", "inhibition": "57% (active)"}]}]}
